The record followed here is PubChem BioAssay (Tox21).

A number with no mark means an inactive call. Inconclusive results are not listed. Calls of active or inactive are those of the source. Unless noted, calls follow the shape of the dose curve; as a rule, active = well fitted curve in the direction sought with a large enough effect in the repeat runs; inconclusive = weak or mixed curves; inactive = no such curve, though single readings can be large; an effect the other way counts as inactive or inconclusive.

Assay [1] is described as follows: qHTS assay to identify small molecule antagonists of the estrogen receptor beta (ER-beta) signaling pathway - cell viability counter screen (AID 1259382).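 Also: HEK293T cells carrying ER-beta-UAS-bla reporter stimulated with estradiol; series mostly up to about 92 µM; nearly all actives have a fitted effect of over 55% in size.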 A digest of the protocol:
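Following a 6 hr plating period, HEK293T cells carrying a UAS-driven beta-lactamase reporter under ER-beta control received compounds and 1nM E2 (final). After 16 hr at 37C and 2 hr substrate loading, CellTiter-Glo luminescence indicated viability.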

Assay [2] has as its target Estrogen receptor (Homo sapiens) (UniProt P03372). Briefly: qHTS assay to identify small molecule agonists of the estrogen receptor alpha (ER-alpha) signaling pathway in the presence of an antagonist (AID 1259383; calls by dose curve; also: top concentration of the series differs between compounds; nearly all actives have a fitted effect of over 15% in size). An outline of the steps:
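Cells are hormone-deprived for 5 days (charcoal-stripped FBS, no phenol red), plated for 24hr, spiked with 10.0nM ICI-182,780, then dosed at 15 concentrations. After 22hr at 37C, ONE-Glo luminescence reports ERE-luciferase activity.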
For orientation: In qHTS, concentration-response curves come from the screen itself.

A short description of assay [3]: qHTS assay to identify small molecule agonists or antagonists of the thyroid stimulating hormone receptor (TSHR) signaling pathway - wild type cell line counter screen (AID 1259384; calls by dose curve). A digest of the protocol:
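Counter screen in untransfected Hek293: compounds (15-point titration, triplicate) plus phosphodiesterase inhibitor Ro20-1724 added after 18 h plating; 30 min RT. Intracellular cAMP via competitive d2/cryptate immunoassay, 1 h incubation.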

In assay [4] the target is Thyrotropin receptor (Homo sapiens) (UniProt P16473). The assay can be described thus: qHTS assay to identify small molecule antagonists of the thyroid stimulating hormone receptor (TSHR) signaling pathway (AID 1259385; calls by dose curve; also: nearly all actives have a fitted effect of over 20% in size). A digest of the protocol: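 Antagonist mode: compound-treated TSHR-expressing HEK293 cells were stimulated with 1.5 ng/mL TSH (final) in presence of Ro20-1724 for 30 min at RT. HTRF cAMP detection after 1 h; each compound tested at 15 concentrations, triplicate.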
Sequence of Thyrotropin receptor (Homo sapiens) (P16473 whole entry, looked up): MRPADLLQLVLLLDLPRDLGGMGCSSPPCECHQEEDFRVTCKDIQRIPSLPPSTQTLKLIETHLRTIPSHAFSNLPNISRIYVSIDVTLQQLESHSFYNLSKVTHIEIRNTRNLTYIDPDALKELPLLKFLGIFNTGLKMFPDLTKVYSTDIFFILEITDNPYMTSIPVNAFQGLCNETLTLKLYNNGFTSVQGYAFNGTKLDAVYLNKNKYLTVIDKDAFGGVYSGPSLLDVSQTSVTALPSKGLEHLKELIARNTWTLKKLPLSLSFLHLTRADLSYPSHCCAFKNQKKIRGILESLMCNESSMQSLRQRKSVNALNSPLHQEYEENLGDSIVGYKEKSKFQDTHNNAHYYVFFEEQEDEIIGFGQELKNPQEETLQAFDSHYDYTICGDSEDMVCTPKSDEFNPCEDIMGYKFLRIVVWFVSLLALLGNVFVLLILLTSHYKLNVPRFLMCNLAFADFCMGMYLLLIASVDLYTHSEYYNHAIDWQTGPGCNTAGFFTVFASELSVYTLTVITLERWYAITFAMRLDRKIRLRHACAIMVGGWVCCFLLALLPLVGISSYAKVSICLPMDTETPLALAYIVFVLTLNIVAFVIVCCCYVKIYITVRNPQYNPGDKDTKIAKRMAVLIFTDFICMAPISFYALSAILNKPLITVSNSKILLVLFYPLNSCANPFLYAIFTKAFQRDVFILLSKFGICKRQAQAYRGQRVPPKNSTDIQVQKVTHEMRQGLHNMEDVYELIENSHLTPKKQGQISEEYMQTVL

A short description of assay [5]: qHTS assay to identify small molecule agonists of the estrogen receptor alpha (ER-alpha) signaling pathway in the presence of an antagonist - cell viability counter screen (AID 1259386).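 Also: series mostly up to about 92 µM; cells exposed to compounds for 22 h at 37 °C before the viability read; nearly all actives have a fitted effect of over 30% in size.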 A digest of the protocol: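 Cells are starved of estrogens for 5 days in charcoal-stripped serum, seeded for 24hr and co-treated with ICI-182,780 (10.0nM final) and test compounds. After 22hr at 37C, viability is read as CellTiter-Fluor fluorescence.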

The target of assay [6] is Progesterone receptor (Homo sapiens) (UniProt P06401). The assay can be described thus: qHTS assay to identify small molecule agonists of the progesterone receptor (PR) signaling pathway (AID 1346784; calls by dose curve; also: nearly all actives have a fitted effect of over 30% in size). A digest of the protocol:
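PR-UAS-bla HEK 293T cells carrying a UAS-driven beta-lactamase reporter were seeded in medium with 2% charcoal-stripped FBS, preincubated 6 hr at 37C, then exposed to compounds in DMSO for 16 hr; agonism was read by LiveBLAzer B/G FRET fluorescence.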

Assay [7] shares this target. Briefly: qHTS assay to identify small molecule antagonists of the progesterone receptor (PR) signaling pathway (AID 1346795; active = well fitted inhibition curve with a large enough effect in the signal ratio in the repeat runs, not every such curve was filed as active; the % refers to the signal ratio; also: potency is read from the fitted curve at half-maximal effect). A digest of the protocol:
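PR-UAS-bla HEK293T cells carrying a UAS-driven beta-lactamase reporter were plated in medium with 2% charcoal-stripped FBS and rested 6 hr at 37C. Compounds were added with 1 nM R5020 (final) for 16 hr, then FRET substrate loaded 2 hr at room temperature.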

Assay [8] in a line: qHTS assay to identify small molecule agonists of the progesterone receptor (PR) signaling pathway - cell viability counter screen (AID 1346799; calls by dose curve; also: nearly all actives have a fitted effect of over 45% in size). A digest of the protocol:
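PR-UAS-bla HEK293T cells, 3,000 per well in medium with 2% charcoal-stripped FBS, were preincubated 6 hr at 37C, then exposed to compounds for 16 hr; viability was read as CellTiter-Glo luminescence after 30 min at room temperature.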

A short description of assay [9]: qHTS assay to identify small molecule antagonists of the TGF-beta/Smad signaling pathway - cell viability counter screen (AID 1346824). Also: nearly all actives have a fitted effect of over 50% in size. A digest of the protocol:
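Cytotoxicity counter-screen run in the same wells as the beta-lactamase Smad reporter read: CellTiter-Glo luminescence after 30 min at room temperature. HEK 293T SBE-bla cells had 5 hr compound exposure at 37 C with TGF-beta1 (0.25 ng/mL stock).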

The nature of assay [10]: qHTS assay to identify small molecule agonists of the TGF-beta/Smad signaling pathway - cell viability counter screen (AID 1346829). Also: top concentration of the series differs between compounds; nearly all actives have a fitted effect of over 45% in size. An outline of the steps:
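Luminescence from CellTiter-Glo, read after a 30 min room-temperature incubation, gives cell viability of SBE-bla HEK 293T cells treated 5 hr with compounds at 37 C.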

A short description of assay [11]: Human pregnane X receptor (PXR) small molecule agonists, qHTS cell viability counter screen (AID 1346977). Also: nearly all actives have a fitted effect of over 50% in size. An outline of the steps: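 PXR-Luc HepG2 cells in medium with 5% charcoal-stripped FBS were pre-incubated 5hr, then exposed to compounds for 24hr at 37C. Viability was read in the same wells by CellTiter-Fluor fluorescence, reagent added after 23hr with a 1hr incubation.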

Assay [12] in a line: Caspase-3/7 induction in HepG2 cells by small molecules, qHTS assay (AID 1346978). Also: nearly all actives have a fitted effect of over 15% in size. An outline of the steps:
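Caspase-3/7 induction was measured by Caspase-Glo 3/7 luminescence (30 min, room temperature) after a 17 hr compound exposure of wild-type HepG2 cells seeded at 2,000 per well and pre-incubated 5 hr.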

Assay [13] in a line: Caspase-3/7 induction in CHO-K1 cells by small molecules, qHTS cell viability counter screen (AID 1346979). Also: nearly all actives have a fitted effect of over 35% in size. A digest of the protocol: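 Wild-type CHO-K1 cells were seeded at 1,500 per well, rested 5hr at 37 C, then exposed to compounds in DMSO. After 16hr, CellTiter-Fluor reagent was added and fluorescence read 1hr later as the viability measure.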
A short description of assay [14]: Caspase-3/7 induction in CHO-K1 cells by small molecules, qHTS assay (AID 1346980). Also: nearly all actives have a fitted effect of over 15% in size. A digest of the protocol:
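Luminescent Caspase-Glo 3/7 read (30min, room temperature) quantified apoptosis induction. Cells were wild-type CHO-K1, treated with compound for 17hr at 37 C and 5% CO2.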

A short description of assay [15]: Caspase-3/7 induction in HepG2 cells by small molecules, qHTS cell viability counter screen (AID 1346981). Also: series mostly up to about 92 µM; nearly all actives have a fitted effect of over 30% in size. An outline of the steps: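 Steps: seed 2,000 HepG2 cells per well; incubate 5 hr at 37 C; pin-add compounds in DMSO; incubate 16 hr; add CellTiter-Fluor; after 1 hr at 37 C and 5% CO2, read fluorescence.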
Assay [16] in a line: qHTS assay to identify small molecule antagonists of the progesterone receptor (PR) signaling pathway - cell viability counter screen (AID 1346798). Also: series mostly up to about 92 µM; nearly all actives have a fitted effect of over 50% in size. An outline of the steps:
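PR-UAS-bla HEK293T cells in medium with 2% charcoal-stripped FBS were treated with compounds plus R5020 for 16 hr at 37C. Cell viability was then read by CellTiter-Glo luminescence after 30 min at room temperature in the same wells.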

Assay [17] is described as follows: qHTS assay to identify small molecule agonists of the TGF-beta/Smad signaling pathway (AID 1346859; active = well fitted activation curve with a large enough effect in the signal ratio in the repeat runs, not every such curve was filed as active; the % refers to the signal ratio; also: series mostly up to about 77 µM). A digest of the protocol:
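HEK 293T cells stably carrying a beta-lactamase reporter driven by the Smad binding element were seeded overnight, exposed to DMSO-dissolved compounds for 5 hr at 37 C, 5% CO2, then loaded with FRET substrate for 2 hr at room temperature.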

In assay [18] the target is Thyrotropin-releasing hormone receptor (Homo sapiens) (UniProt P34981). Briefly: qHTS assay to identify small molecule antagonists of the thyrotropin-releasing hormone receptor (TRHR) signaling pathway (AID 1346877; active = well fitted inhibition curve with a large enough effect in the repeat runs, not every such curve was filed as active; also: series mostly up to about 51 µM). An outline of the steps:
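Cells (TRHR-HEK293) are plated and kept 18 h at 37 °C/5% CO2. A calcium-sensitive dye is added for 2 h, compound follows for 5 min at room temperature, and TRH is then given at 1 nM final.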

Assay [19] has the same target. The assay can be described thus: qHTS assay to identify small molecule agonists of the thyrotropin-releasing hormone receptor (TRHR) signaling pathway (AID 1346891; calls by dose curve; also: series mostly up to about 58 µM). An outline of the steps: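 TRHR-expressing HEK293 cells were plated 18 h at 37 °C/5% CO2, loaded with calcium dye 2 h at 37 °C, then given compound in DMSO; fluorescence was read kinetically for 3 min at 1 s intervals.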
% is scaled to controls: 0 for no effect and ±100 for the full control effect.

Sequence of Estrogen receptor (Homo sapiens) (P03372 whole entry, looked up): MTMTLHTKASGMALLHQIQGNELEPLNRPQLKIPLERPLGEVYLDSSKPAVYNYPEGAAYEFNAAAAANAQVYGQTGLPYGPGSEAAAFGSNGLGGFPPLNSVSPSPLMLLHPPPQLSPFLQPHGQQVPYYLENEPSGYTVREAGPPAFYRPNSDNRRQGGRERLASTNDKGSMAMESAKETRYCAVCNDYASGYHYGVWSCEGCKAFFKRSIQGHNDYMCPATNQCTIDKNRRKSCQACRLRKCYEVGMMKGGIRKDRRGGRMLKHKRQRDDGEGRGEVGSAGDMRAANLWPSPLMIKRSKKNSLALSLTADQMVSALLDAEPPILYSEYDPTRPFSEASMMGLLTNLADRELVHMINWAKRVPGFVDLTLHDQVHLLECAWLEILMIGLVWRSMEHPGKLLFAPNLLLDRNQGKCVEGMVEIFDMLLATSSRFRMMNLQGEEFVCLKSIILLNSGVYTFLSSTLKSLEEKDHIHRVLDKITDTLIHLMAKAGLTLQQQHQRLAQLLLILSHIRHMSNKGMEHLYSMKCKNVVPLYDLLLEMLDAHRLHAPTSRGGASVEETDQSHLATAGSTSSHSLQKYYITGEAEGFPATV
Sequence of Thyrotropin-releasing hormone receptor (Homo sapiens) (P34981 whole entry, looked up): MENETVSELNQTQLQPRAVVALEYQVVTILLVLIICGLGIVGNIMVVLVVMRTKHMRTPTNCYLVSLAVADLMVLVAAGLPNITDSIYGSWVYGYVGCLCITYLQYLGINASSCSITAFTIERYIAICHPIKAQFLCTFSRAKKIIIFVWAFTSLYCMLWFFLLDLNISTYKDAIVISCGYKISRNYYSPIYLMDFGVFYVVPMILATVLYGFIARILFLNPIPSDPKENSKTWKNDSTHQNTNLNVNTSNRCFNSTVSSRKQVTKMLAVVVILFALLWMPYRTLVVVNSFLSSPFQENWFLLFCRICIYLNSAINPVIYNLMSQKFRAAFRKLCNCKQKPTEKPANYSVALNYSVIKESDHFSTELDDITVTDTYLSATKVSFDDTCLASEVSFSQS
Sequence of Progesterone receptor (Homo sapiens) (P06401 whole entry, looked up): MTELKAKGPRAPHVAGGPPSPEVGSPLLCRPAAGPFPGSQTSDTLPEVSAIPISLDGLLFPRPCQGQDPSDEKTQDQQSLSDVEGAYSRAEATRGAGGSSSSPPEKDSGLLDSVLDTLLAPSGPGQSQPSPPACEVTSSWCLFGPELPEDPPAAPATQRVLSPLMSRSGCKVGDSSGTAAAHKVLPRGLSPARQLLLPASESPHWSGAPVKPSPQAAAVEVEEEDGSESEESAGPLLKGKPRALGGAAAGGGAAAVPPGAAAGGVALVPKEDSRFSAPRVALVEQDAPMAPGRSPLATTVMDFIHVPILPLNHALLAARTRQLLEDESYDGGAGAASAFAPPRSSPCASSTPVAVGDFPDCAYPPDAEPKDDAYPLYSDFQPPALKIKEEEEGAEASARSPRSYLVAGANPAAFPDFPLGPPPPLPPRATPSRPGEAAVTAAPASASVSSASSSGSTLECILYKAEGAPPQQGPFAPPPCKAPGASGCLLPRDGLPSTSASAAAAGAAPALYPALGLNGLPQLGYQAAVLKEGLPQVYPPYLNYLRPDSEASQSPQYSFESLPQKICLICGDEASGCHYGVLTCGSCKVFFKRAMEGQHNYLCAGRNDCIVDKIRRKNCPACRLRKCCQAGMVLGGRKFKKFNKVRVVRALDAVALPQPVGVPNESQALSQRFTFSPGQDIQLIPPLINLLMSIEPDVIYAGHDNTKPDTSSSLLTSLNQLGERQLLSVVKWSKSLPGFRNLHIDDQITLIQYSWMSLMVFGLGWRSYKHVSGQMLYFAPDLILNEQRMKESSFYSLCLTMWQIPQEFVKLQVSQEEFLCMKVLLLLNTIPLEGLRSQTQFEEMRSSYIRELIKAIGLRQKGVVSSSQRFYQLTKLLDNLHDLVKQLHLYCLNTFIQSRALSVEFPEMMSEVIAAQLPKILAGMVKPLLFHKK

On to `CN(C)CCN(C)CCO`, for which the outcome in assay [1], in assay [3], in assay [4], in assay [5], in assay [8] and in assay [9] was inactive. Moreover, the compound was classed as inactive in assay [10], in [11], in assay [12], in assay [14] and in assay [15]. Further, the Potency entry in [2], in assay [6], in [7] and in assay [13] was “inactive” each time.
In the case of `[O]=[Mo](=[O])=[O]`, the activity change, negative = cytotoxicity in assay [1] is -3.58% [at 19 µM]; in assay [5] it was -0.317% [at 19 µM]; in [16], 2.8% [at 18.9 µM]; in assay [8], 7.88% [at 19 µM]; in assay [10] it was 7.35% [at 15.8 µM]; in assay [11] it was 1.91% [at 19 µM]. Besides, the activity change, negative = cytotoxicity in assay [13] was 3.86% [at 19 µM]; in [15] it was -3.34% [at 19 µM]. The activation in [2] is -1.83% [at 19 µM]; in assay [6], 1.92% [at 19 µM]. The cAMP activity change in assay [3] is -1.05% [at 18.9 µM]. In addition, the activity change, negative = inhibition is 4.59% [at 19 µM] in assay [4] and 2.07% [at 18.9 µM] in assay [7]. Besides, in assay [9], the viability change, negative = cytotoxic is 0.506% [at 15.8 µM]. Also, the caspase activation in assay [12] is 1.23% [at 19 µM]. For the same compound, the caspase-3/7 activation in assay [14] was 0.334% [at 19 µM].
Regarding `NCCOCCN`, the result in assay [1], in assay [3], in [4], in assay [5], in assay [8] and in [9] was inactive. The outcome in [10], in assay [17], in assay [18], in [19], in assay [11] and in assay [12] was inactive. Moreover, the compound was called inactive in [14] and in assay [15]. Also, the Potency entry in assay [2], in assay [6], in [7] and in assay [13] was “inactive” each time.
As to `CCC(C(=O)OCCN1CCOC(c2ccccc2)C1C)c1ccccc1` (stereo not given), the compound was called inactive in assay [1], in assay [3], in assay [4], in assay [5], in [9] and in assay [10]. Besides, the outcome in assay [17], in assay [18], in [19], in [11], in assay [12] and in [14] was inactive. In assay [15], the outcome was inactive. For the same compound, the Potency result in assay [2], in [6] and in assay [13] was “inactive” each time. Besides, in assay [7], the Potency was 23.7 µM (active).
Turning to `O=C(O)CNC(=O)CNC(=O)CNC(=O)CSC(=O)c1ccccc1`, the outcome in assay [1], in [3], in [4], in [5], in [16] and in [8] was inactive. Also, the call in assay [9], in assay [10], in assay [17], in assay [18], in assay [19] and in assay [11] was inactive. The compound was classed as inactive in assay [12], in assay [14] and in assay [15]. Moreover, the Potency entry in assay [2] and in assay [6] was “inactive” in each case.
On to `Cc1c(Cl)cccc1Cl`, for which the compound was classed as inactive in [1], in assay [3], in assay [4], in assay [5], in [9] and in assay [10]. Also, the compound was called inactive in [17], in assay [11], in assay [12], in assay [14] and in assay [15]. Also, the Potency entry in [2], in assay [6] and in assay [13] was “inactive” throughout.
For the compound `CC(O)CC(C)O` (stereo not given), the compound was called inactive in assay [1], in [3], in assay [4], in assay [5], in assay [16] and in assay [8]. For the same compound, the outcome in assay [9], in assay [10], in [17], in assay [18], in assay [19] and in [11] was inactive. The compound was classed as inactive in [12], in assay [14] and in assay [15]. Also, the Potency entry in assay [6], in assay [7] and in assay [13] was “inactive” each time.
